In PubChem BioAssay (NCATS):
Where “and” joins values, the source holds several entries; their conditions need not be identical. Equal entries are not always repeated. Inconclusive results are not listed. Calls of active or inactive are those of the source. Unless noted, the call rests on the fitted dose curve; in most records, active means well fitted curve in the direction sought with a large enough effect; inconclusive means small, poorly fitted or top-dose-only effect, or another doubt; inactive means no such curve, though single readings can be large; an effect the other way counts as inactive or inconclusive.

Columns and labels:
[1] = biological target: Cellular tumor antigen p53 (Homo sapiens) (UniProt P04637); assay: Primary qHTS for small molecule compounds that upregulate eGFP-tagged delta133p53alpha (in N-terminal) cells. (AID 2060322); conditions: NCI-H358 eGFP-delta133p53alpha fluorescence, 24 h; activation: active compounds read high;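 further: cells pre-induced with doxycycline then dosed without doxycycline; series mostly up to about 56 µM; 0% = DMSO vehicle and 100% = reference activator; nearly all actives have a fitted effect of over 75% in size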
Procedure, shortened: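 NCI-H358 cells pre-induced 24 h with 10 ng/ml doxycycline for eGFP-delta133p53alpha, plated dox-free and exposed 24 h at 37C to titrated compounds. Fixed, Hoechst-stained; gated GFP peak intensity by laser scanning cytometry, normalized to DMSO (0%) and 57.5 uM 5-azacytidine (100%).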

[2] = biological target: Aldehyde dehydrogenase, mitochondrial (Homo sapiens) (UniProt P05091); assay: qHTS for Inhibitors of the Aldehyde Dehydrogenase Family (ALDH2) Confirmatory screens (AID 2061303; active means well fitted inhibition curve with a large enough effect; title and protocol of this record describe different tests; further: on the % scale 0 is the no-effect control and ±100 the full control effect; nearly all actives have a fitted effect of over 45% in size)
[3] = biological target: Aldehyde dehydrogenase, mitochondrial (Homo sapiens) (UniProt P05091); assay: qHTS for Inhibitors of the Aldehyde Dehydrogenase Family (ALDH2) Primary screen (AID 2061308);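 further: plate controls were vehicle for no effect and reference inhibitor for full effect; nearly all actives have a fitted effect of over 55% in size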
[4] = biological target: Retinal dehydrogenase 2 (Homo sapiens) (UniProt O94788); assay: qHTS for Inhibitors of the Aldehyde Dehydrogenase Family (ALDH1A2) Confirmation screens (AID 2061314); further: nearly all actives have a fitted effect of over 65% in size
[5] = biological target: Retinaldehyde dehydrogenase 3 (Homo sapiens) (UniProt P47895); assay: qHTS for Inhibitors of the Aldehyde Dehydrogenase Family (ALDH1A3) Primary screen (AID 2061315);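 further: plate controls were DMSO vehicle for no effect and reference inhibitor for full effect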
[6] = biological target: Aldehyde dehydrogenase 1A1 (Homo sapiens) (UniProt P00352); assay: qHTS for Inhibitors of the Aldehyde Dehydrogenase Family (ALDH1A1) Confirmatory screens (AID 2061316); further: nearly all actives have a fitted effect of over 65% in size
[7] = biological target: Retinaldehyde dehydrogenase 3 (Homo sapiens) (UniProt P47895); assay: qHTS for Inhibitors of the Aldehyde Dehydrogenase Family (ALDH1A3) Confirmatory screens (AID 2061311); further: on the % scale 0 is the no-effect control and ±100 the full control effect; nearly all actives have a fitted effect of over 60% in size
[8] = biological target: Retinaldehyde dehydrogenase 3 (Homo sapiens) (UniProt P47895); assay: qHTS for Inhibitors of the Aldehyde Dehydrogenase Family (ALDH1A3) Validation screen (AID 2061312); further: on the % scale 0 is the no-effect control and ±100 the full control effect; nearly all actives have a fitted effect of over 45% in size
[9] = BET inhibitor-based combinations targeting novel dependencies in MECOM-rearranged (r) AML: SET-2 cell line (AID 2202231); conditions: SET-2 AML cells viability, CellTiter-Glo luminescence, 48 h; viability: active compounds read low, concentration not given here; further: nearly all actives have a fitted effect of over 35% in size; further: potency means the concentration at half of the fitted maximal effect;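 on viability: plate controls were DMSO treated cells for no effect and wells without cells for full effect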
Procedure, shortened: (§1)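 AML cell lines seeded at 500 cells/well, treated with 11-point dose curves for 48 h. Viability by CellTiter-Glo luminescence, normalised to DMSO and empty wells; activity expressed as AUC and per-cell-line Z-transformed AUC.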

[10] = BET inhibitor-based combinations targeting novel dependencies in MECOM-rearranged (r) AML: MV-4-11 cell line (AID 2202233); further: potency means the concentration at half of the fitted maximal effect; nearly all actives have a fitted effect of over 45% in size
Procedure, shortened: (§2)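 Cells at 500/well were exposed for 48 hr to MIPE v5.0 drugs as 11-point dose curves. Viability was read by CellTiter-Glo luminescence and normalized to DMSO and empty-well controls. Activity was expressed as AUC and per-cell-line Z-AUC.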

[11] = BET inhibitor-based combinations targeting novel dependencies in MECOM-rearranged (r) AML: UCSD-AML1 cell line (AID 2202235); further: nearly all actives have a fitted effect of over 40% in size; further: potency means the concentration at half of the fitted maximal effect
Procedure, shortened: as §2

[12] = BET inhibitor-based combinations targeting novel dependencies in MECOM-rearranged (r) AML: AML-191 cell line (AID 2202236; further: potency means the concentration at half of the fitted maximal effect; nearly all actives have a fitted effect of over 35% in size)
Procedure, shortened: as §1

[13] = BET inhibitor-based combinations targeting novel dependencies in MECOM-rearranged (r) AML: OCI-AML3 cell line (AID 2202232); conditions: Potency: OCI-AML3 viability; further: potency means the concentration at half of the fitted maximal effect; nearly all actives have a fitted effect of over 35% in size
Procedure, shortened: as §1

[14] = BET inhibitor-based combinations targeting novel dependencies in MECOM-rearranged (r) AML: HNT-34 cell line (AID 2202234); further: potency means the concentration at half of the fitted maximal effect; nearly all actives have a fitted effect of over 35% in size
Procedure, shortened: as §2

[15] = BET inhibitor-based combinations targeting novel dependencies in MECOM-rearranged (r) AML: AML-194 cell line (AID 2202237; further: potency means the concentration at half of the fitted maximal effect; nearly all actives have a fitted effect of over 40% in size)
Procedure, shortened: as §1

Sequence of Cellular tumor antigen p53 (Homo sapiens) (P04637 whole entry, looked up): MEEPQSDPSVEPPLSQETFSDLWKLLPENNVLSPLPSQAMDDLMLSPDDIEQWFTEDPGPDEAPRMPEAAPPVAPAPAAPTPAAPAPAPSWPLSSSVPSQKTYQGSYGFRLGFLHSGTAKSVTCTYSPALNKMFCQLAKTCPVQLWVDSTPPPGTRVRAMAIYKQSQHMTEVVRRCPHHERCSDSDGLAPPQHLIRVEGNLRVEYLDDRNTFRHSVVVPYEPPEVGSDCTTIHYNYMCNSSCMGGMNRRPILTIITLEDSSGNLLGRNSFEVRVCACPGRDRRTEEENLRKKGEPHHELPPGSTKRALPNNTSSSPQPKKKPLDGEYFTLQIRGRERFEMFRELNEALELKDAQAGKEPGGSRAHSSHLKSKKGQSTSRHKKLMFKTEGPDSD

CC1=C2CC3C(CCC3(C)O)C(C)(O)CC2OC1=O (stereo not given)
inactive: activation [1] -2.68% | Potency [2] | Potency [3] | Potency [4] | Potency [5] | Potency [6]

OCC(O)C(c1c[nH]c2ccccc12)c1c[nH]c2ccccc12 (stereo not given)
inactive: activation [1] -8.93% | Potency [2] | Potency [3] | Potency [5]

COc1ccc(NC(=O)c2ccc(-c3ccc(C(N)=O)cc3C)cc2)cc1N1CCN(C)CC1
inactive: activation [1] 1.43% | Potency [2] | Potency [3] | Potency [7] | Potency [8] | Potency [5] | Potency [6]

Cn1cc(-c2ccc3ncc(Cc4ccc5ncccc5c4)n3n2)cn1
active: Potency [10] 18.6 µM | Potency [12] 13.2 µM
inactive: activation [1] 15.2% and 9.55% | Potency [2] | Potency [3] | Potency [5] | Potency [6] | viability [9] 105% | Potency [11]

C=C1C(=O)OC2CC(C)=C(C(C)CCCO)C(O)C12 (stereo not given)
inactive: activation [1] 7.14% | Potency [2] | Potency [3] | Potency [4] | Potency [5]

Cn1cc(-c2ccncc2)c(-c2ccc(OCc3ccc4ccccc4n3)cc2)n1
inactive: activation [1] -22.8% and -12.9% | Potency [2] | Potency [3] | Potency [8] | Potency [4] | Potency [5] | Potency [6] | Potency [11]
active: Potency [13] 11.8 µM | Potency [10] 5.9 µM | Potency [14] 23.5 µM

Nc1ccccc1NC(=O)c1ccc(CNC(=O)OCc2cccnc2)cc1
inactive: activation [1] 3.28% | Potency [2] | Potency [3] | Potency [7] | Potency [8] | Potency [4] | Potency [5] | Potency [6]
active: Potency [9] 2.09 µM | Potency [13] 2.35 µM | Potency [11] 1.66 µM | Potency [12] 2.63 µM | Potency [15] 4.68 µM
